From PMC5540273 (PLoS ONE, 2017)

Key:
Conditions in all cases: concentration: 1 μM, replicates: in singlicate; n = 1
MTOR = test system: MTOR
MUSK = test system: MUSK
MYLK2 = test system: MYLK2
MYLK4 = test system: MYLK4
MYLK = test system: MYLK
MYO3A = test system: MYO3A
MYO3B = test system: MYO3B
NDR1 = test system: T1, NDR1
T1 construct: gene STK38

NDR2 = test system: NDR2
NEK10 = test system: NEK10
NEK11 = test system: NEK11
NEK1 = test system: NEK1
NEK2 = test system: NEK2
NEK3 = test system: NEK3
NEK4 = test system: NEK4
NEK5 = test system: NEK5
NEK6 = test system: NEK6
NEK7 = test system: NEK7
NEK9 = test system: NEK9
NIK = test system: T2, NIK
T2 construct: gene MAP3K14
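Also: KINOMEscan kinase panel screen.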

Structure (SMILES)	%Inh (MTOR) [%]	%Inh (MUSK) [%]	%Inh (MYLK2) [%]	%Inh (MYLK4) [%]	%Inh (MYLK) [%]	%Inh (MYO3A) [%]	%Inh (MYO3B) [%]	%Inh (NDR1) [%]	%Inh (NDR2) [%]	%Inh (NEK10) [%]	%Inh (NEK11) [%]	%Inh (NEK1) [%]	%Inh (NEK2) [%]	%Inh (NEK3) [%]	%Inh (NEK4) [%]	%Inh (NEK5) [%]	%Inh (NEK6) [%]	%Inh (NEK7) [%]	%Inh (NEK9) [%]	%Inh (NIK) [%]
COCCOCCOc1cc2ncc3c4ccc(C#N)cc4[nH]c3c2cc1OC	0	6	54	72	33	10	0	60	0	0	0	0	53	33	0	0	0	15	7	65
CN(C)S(=O)(=O)c1cc(-c2ccc3nccc(-c4cccc(S(N)(=O)=O)c4)c3c2)cnc1N [GSK1669921]	100	16	0	11	35	0	1	17	0	9	0	0	34	0	10	0	0	31	32	3
CN(c1ccc(NC(=O)Nc2cc(C(F)(F)F)ccc2F)cc1)c1ccnc(Nc2ccc(S(N)(=O)=O)cc2)n1 [GW809893]	0	95.3	65	16	0	50	37	27	11	0	0	100	0	15	26	31	20	0	37	38
O=C(Nc1cccc(Oc2ccc3nc(NC(=O)C4CC4)cn3n2)c1)c1ccccc1C(F)(F)F	15	11	0	0	10	0	0	26	0	0	0	9	12	26	0	9	0	0	0	0
COc1cc(Nc2nccc(-c3c(-c4cccc(NC(=O)c5c(F)cccc5F)c4)nn4ccccc34)n2)cc(OC)c1OC [GSK323521]	33	23	91.6	5	8	26	100	22	0	10	0	8	78	0	34	22	25	33	48	19
CCS(=O)(=O)c1ccc(OC)c(Nc2nccc(-c3c(-c4cccc(NC(=O)c5c(F)cccc5F)c4)nn4ncccc34)n2)c1 [GSK326180]	15	11	9	2	17	30	6	0	0	21	0	0	4	14	6	15	0	0	10	6
Cc1cccc(NC(=O)Nc2ccc(Oc3ncnc4ccn(C)c34)cc2)c1	26	17	0	0	0	0	5	30	0	0	0	0	0	19	0	0	16	0	1	5
COC(=O)Nc1nc2ccc(Oc3ccc(NC(=O)Nc4cc(C(F)(F)F)ccc4F)cc3)cc2n1C.Cl [GW692089]	28	98.5	36	0	0	17	0	24	45	1	25	0	0	0	0	0	0	0	0	27
Nc1ncnc2c1nc(-c1ccccc1)n2-c1ccccc1 [SKF-97293]	8	11	0	25	32	13	38	32	14	21	30	23	0	2	26	0	15	6	0	34
Cc1cccc(Nc2nc(N[C@H]3CCNC3)ncc2C(N)=O)c1.Cl [GSK2197149]	0	0	0	81	16	2	0	0	0	56	0	50	0	7	27	8	0	0	0	20
O=C(Nc1cccc(-c2nn3ccccc3c2-c2ccnc(Nc3cccc(F)c3)n2)c1)c1c(F)ccc(F)c1Cl [GSK357952]	0	11	10	0	5	0	0	41	0	44	6	0	20	0	6	0	0	6	19	36
Cl.Cl.NCC(C(=O)Nc1cc(Br)c(-c2ccnc3[nH]ccc23)s1)c1ccccc1 (stereo not shown) [GSK1269851]	26	1	56	99.8	37	0	0	70	13	12	0	0	15	18	15	0	0	10	9	8
COc1ccc(CNC(=O)NC2CCN(c3ccnc(Nc4ccc(F)cc4)n3)CC2)cc1 [GSK1379788]	18	0	0	5	5	40	0	7	16	3	2	0	0	12	0	13	0	0	0	12
O=C(Nc1cccc(-c2nn3ccccc3c2-c2ccnc(Nc3cccc(C(F)(F)F)c3)n2)c1)c1c(F)cccc1F [GSK292658]	0	10	0	0	0	0	0	0	0	0	0	0	8	0	0	0	0	4	16	0
Cl.Cl.NCC(NCc1ccc(-c2ccnc3[nH]ccc23)s1)c1ccccc1 (stereo not shown) [GSK1321565]	43	13	5	99.8	59	34	0	53	31	27	13	0	0	0	0	10	0	0	6	20
Cc1occc1-c1ncc(OC[C@@H](N)Cc2c[nH]c3ccccc23)cc1-c1ccc2[nH]nc(C)c2c1.O=C(O)C(F)(F)F [GSK682037]	7	7	21	0	29	75	38	30	0	4	0	24	0	0	0	24	0	0	8	78
Cn1cc(-c2ccc3c(c2)CCN3C(=O)Cc2cccc(F)c2)c2c(N)ncnc21 [GSK2603358]	16	5	83	0	18	51	5	0	7	22	8	31	73	11	22	28	0	0	0	23
COc1cccc(C(=O)Nc2cccc(Oc3ccc4nc(NC(=O)C5CC5)cn4n3)c2)c1	0	0	0	0	33	14	0	19	10	0	0	16	8	19	0	23	5	0	0	0
Nc1ncc(-c2cccnc2)c2scc(-c3ccc4c(c3)CCN4C(=O)Cc3ccccc3)c12 [GSK683281]	0	39	32	11	33	17	6	29	0	14	44	0	70	1	17	22	8	19	28	4
CC(=O)Nc1nc2cnc(Nc3cc(NC(=O)c4cccc(C5(C#N)CC5)c4Cl)ccc3C)nc2s1	4	12	0	0	0	0	0	0	0	1	0	0	0	18	10	0	4	7	14	0
